Data taken from PubChem BioAssay (EPA / NIEHS).
Where “and” joins values, the source holds several entries; their conditions need not be identical. Equal values may be shown once. Where a structure was tested more than once in an assay, its records may differ in their call. Calls of active or inactive are those of the source. How the source made its calls: active means hit-call score of the fitted dose curve at least 0.9, where 1 is the maximum; inactive means score below 0.9.

Experiments:
[1] = read-out: Interleukin 2 (IL2), IL2 (gene 3558); test: BSK_BT_xIL2: BioMAP Diversity Plus: BT Assay for Interleukin 2 (IL2) Biomarker Activity (AID 2284245); conditions: primary human B cells with PBMC
Method in brief: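 B cell + PBMC co-culture (human primary), compound added, 24 h incubation; secreted IL-2 measured multiplexed on Luminex xMAP; gain-of-signal fit vs DMSO.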

[2] = read-out: Basic fibroblast growth factor (bFGF), FGF2 (gene 2247); test: BSK_MyoF_bFGF: BioMAP Diversity Plus: MyoF Assay for Basic fibroblast growth factor (bFGF) Biomarker Activity (AID 2284246); conditions: primary human lung fibroblasts
Method in brief: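 ELISA-measured bFGF level serves as the read-out, taken 24 h after chemical dosing of human lung fibroblasts. Values represent signal gain over the DMSO negative control.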

[3] = read-out: Collagen IV, COL4A1 (gene 1282); test: BSK_MyoF_CollagenIV: BioMAP Diversity Plus: MyoF Assay for Collagen IV Biomarker Activity (AID 2284247); conditions: primary human lung fibroblasts
Method in brief: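 Steps: dose human lung fibroblasts; culture 24 h; quantify Collagen IV by ELISA; fit increase versus DMSO control. Parallel SRB total-protein staining (0.1% SRB after 10% TCA fixation, 560 nm) tracks overt cytotoxicity.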

[4] = read-out: Plasminogen activator inhibitor-1 (PAI1), SERPINE1 (gene 5054); test: BSK_MyoF_PAI1: BioMAP Diversity Plus: MyoF Assay for Plasminogen activator inhibitor-1 (PAI1) Biomarker Activity (AID 2284256); conditions: primary human lung fibroblasts
Method in brief: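 MyoF lung fibroblasts, human primary; compound 24 h; PAI-1 ELISA; positive-direction fit vs DMSO baseline; parallel SRB total-protein staining for cytotoxicity.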

[5] = read-out: Interleukin-8 (IL8), CXCL8 (gene 3576); test: BSK_MyoF_IL8: BioMAP Diversity Plus: MyoF Assay for Interleukin-8 (IL8) Biomarker Activity (AID 2284261); conditions: primary human lung fibroblasts
Method in brief: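 Lung fibroblasts (human primary) → chemical exposure → 24 h → IL-8 measured by ELISA. Signal increase scored versus DMSO control.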

[6] = read-out: Decorin, DCN (gene 1634); test: BSK_MyoF_Decorin: BioMAP Diversity Plus: MyoF Assay for Decorin Biomarker Activity (AID 2284265); conditions: primary human lung fibroblasts
Method in brief: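 ELISA readout of decorin, 24 h post-dosing; primary human lung fibroblast (MyoF) culture; gain-of-signal fit vs DMSO baseline.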

[7] = read-out: Monokine induced gamma interferon (MIG), CXCL9 (gene 4283); test: BSK_KF3CT_MIG: BioMAP Diversity Plus: KF3CT Assay for Monokine induced gamma interferon (MIG) Biomarker Activity (AID 2284248); conditions: primary human keratinocytes with fibroblasts
Method in brief: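 ELISA read-out of MIG after 24 h chemical exposure of human skin primary co-culture (keratinocytes, foreskin fibroblasts). Gain of signal relative to DMSO negative control was analysed.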

[8] = read-out: Vascular cell adhesion molecule 1 (VCAM1), VCAM1 (gene 7412); test: BSK_BF4T_VCAM1: BioMAP Diversity Plus: BF4T Assay for Vascular cell adhesion molecule 1 (VCAM1) Biomarker Activity (AID 2284249); conditions: primary human bronchial epithelial cells with fibroblasts
Method in brief: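 Human bronchial epithelial cell and dermal fibroblast co-culture exposed 24 h. VCAM-1 measured by ELISA; parallel SRB total-protein staining for cytotoxicity. Fitted in positive direction relative to DMSO.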

[9] = read-out: Collagen I, COL1A1 (gene 1277); test: BSK_hDFCGF_CollagenI: BioMAP Diversity Plus: hDFCGF Assay for Collagen I Biomarker Activity (AID 2284250); conditions: primary human foreskin fibroblasts
Method in brief: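 Human skin primary fibroblasts dosed with test chemical, harvested at 24 h, Collagen I quantified by ELISA; parallel SRB staining (0.1% SRB after 10% TCA fixation, 560 nm) tracked cytotoxicity.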

[10] = read-out: Interferon-inducible T-cell alpha chemoattractant (ITAC), CXCL11 (gene 6373); test: BSK_hDFCGF_ITAC: BioMAP Diversity Plus: hDFCGF Assay for Interferon-inducible T-cell alpha chemoattractant (ITAC) Biomarker Activity (AID 2284251); conditions: primary human foreskin fibroblasts
Method in brief: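 Primary human foreskin fibroblasts (hDFCGF system) treated for 24 h; I-TAC quantified by ELISA. Gain-direction fitting versus DMSO; parallel SRB staining of total protein flagged overt cytotoxicity.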

[11] = read-out: Monocyte Chemoattractant Protein-1 (MCP1), CCL2 (gene 6347); test: BSK_IMphg_MCP1: BioMAP Diversity Plus: IMphg Assay for Monocyte Chemoattractant Protein-1 (MCP1) Biomarker Activity (AID 2284253); conditions: primary human endothelial cells with macrophages
Method in brief: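 Human venular endothelial cells co-cultured with macrophages; MCP-1 measured by ELISA 24 hours post-dose and fitted against DMSO. Cytotoxicity monitored by SRB total-protein staining in parallel cultures.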

[12] = read-out: Interleukin-8 (IL8), CXCL8 (gene 3576); test: BSK_KF3CT_IL8: BioMAP Diversity Plus: KF3CT Assay for Interleukin-8 (IL8) Biomarker Activity (AID 2284254); conditions: primary human keratinocytes with fibroblasts
Method in brief: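 IL-8 read-out: ELISA, 24 h post-dose, human skin primary co-culture (keratinocytes + foreskin fibroblasts). DMSO = baseline; positive-direction fit.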

[13] = read-out: Macrophage Inflammatory Protein-1 Alpha (MIP1a), CCL3 (gene 6348); test: BSK_IMphg_MIP1a: BioMAP Diversity Plus: IMphg Assay for Macrophage Inflammatory Protein-1 Alpha (MIP1a) Biomarker Activity (AID 2284255); conditions: primary human endothelial cells with macrophages
Method in brief: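 Co-culture of human venular endothelial cells and macrophages exposed to compounds for 24 h; MIP-1a measured by ELISA relative to DMSO. Cytotoxicity assessed in parallel cultures by sulforhodamine B total-protein staining at 560 nm.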

[14] = read-out: CD69, CD69 (gene 969); test: BSK_IMphg_CD69: BioMAP Diversity Plus: IMphg Assay for CD69 Biomarker Activity (AID 2284257); conditions: primary human endothelial cells with macrophages
Method in brief: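 Human venular endothelial cells co-cultured with macrophages; CD69 quantified by ELISA 24 h after compound addition. Activity fitted in the positive direction relative to DMSO baseline; cytotoxicity tracked in parallel cultures via SRB total-protein staining.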

[15] = read-out: Eotaxin 3, CCL26 (gene 10344); test: BSK_BF4T_Eotaxin3: BioMAP Diversity Plus: BF4T Assay for Eotaxin 3 Biomarker Activity (AID 2284258); conditions: primary human bronchial epithelial cells with fibroblasts
Method in brief: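 Co-culture of human bronchial epithelial cells and dermal fibroblasts, exposed to chemicals for 24 h versus DMSO. Eotaxin-3 quantified by ELISA; cytotoxicity checked in parallel cultures by sulforhodamine B total-protein staining.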

[16] = read-out: Monocyte Chemoattractant Protein-1 (MCP1), CCL2 (gene 6347); test: BSK_BF4T_MCP1: BioMAP Diversity Plus: BF4T Assay for Monocyte Chemoattractant Protein-1 (MCP1) Biomarker Activity (AID 2284259); conditions: primary human bronchial epithelial cells with fibroblasts
Method in brief: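 Co-culture of bronchial epithelial cells and dermal fibroblasts dosed with chemical; MCP-1 measured by ELISA 24 h later. Activity fitted in positive direction versus DMSO; cytotoxicity checked by SRB staining in parallel cultures.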

[17] = read-out: Intercellular Adhesion Molecule 1 (ICAM1), ICAM1 (gene 3383); test: BSK_BF4T_ICAM1: BioMAP Diversity Plus: BF4T Assay for Intercellular Adhesion Molecule 1 (ICAM1) Biomarker Activity (AID 2284260); conditions: primary human bronchial epithelial cells with fibroblasts
Method in brief: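 Co-culture of human bronchial epithelial cells and dermal fibroblasts exposed 24 h to chemical; cell-surface ICAM-1 quantified by ELISA. Parallel SRB total-protein staining assessed cytotoxicity; activity fitted relative to DMSO.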

[18] = read-out: CD90, THY1 (gene 7070); test: BSK_BF4T_CD90: BioMAP Diversity Plus: BF4T Assay for CD90 Biomarker Activity (AID 2284262); conditions: primary human bronchial epithelial cells with fibroblasts
Method in brief: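 Co-culture of human bronchial epithelial cells and dermal fibroblasts, 24 h compound exposure. Cell-surface CD90 measured by ELISA relative to DMSO; parallel SRB total-protein staining for cytotoxicity.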

[19] = read-out: Interleukin-8 (IL8), CXCL8 (gene 3576); test: BSK_BF4T_IL8: BioMAP Diversity Plus: BF4T Assay for Interleukin-8 (IL8) Biomarker Activity (AID 2284263); conditions: primary human bronchial epithelial cells with fibroblasts
Method in brief: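 Human bronchial epithelial cells with dermal fibroblasts co-culture; IL-8 measured by ELISA 24 hours after dosing, fitted vs DMSO. Cytotoxicity tracked in parallel cultures by SRB total-protein staining.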

[20] = read-out: Interleukin-1 alpha (IL1a), IL1A (gene 3552); test: BSK_BF4T_IL1a: BioMAP Diversity Plus: BF4T Assay for Interleukin-1 alpha (IL1a) Biomarker Activity (AID 2284264); conditions: primary human bronchial epithelial cells with fibroblasts
Method in brief: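 Human bronchial epithelial cells co-cultured with dermal fibroblasts, dosed and read at 24 h. Secreted/surface IL-1α quantified by ELISA; gain-of-signal fitted relative to DMSO baseline. Parallel SRB total-protein staining tracked cytotoxicity.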

Measured: AC50

O=C1CCCCCCCCCCCN1
inactive: [1] | [2] | [3] | [4] | [5] | [6]

CCOC(=O)/C=C\C(=O)OCC
inactive: [1] | [2] | [3] | [4] | [5] | [6]

Oc1ccc(/C=C/c2cc(O)cc(O)c2)cc1
inactive: [1] | [2] | [3] | [4] | [5] | [6]

COc1ccc(C(=O)c2ccccc2)c(O)c1
inactive: [1] | [2] | [3] | [4] | [5] | [6]

C=CC(=O)OCCCCCCOC(=O)C=C
inactive: [5] | [6]
active: [1] 9.78 µM | [2] 34.7 µM | [3] 3.31 µM | [4] 34.6 µM

C[N+](C)(C)CCCNS(=O)(=O)C(F)(F)C(F)(F)C(F)(F)C(F)(F)C(F)(F)C(F)(F)C(F)(F)C(F)(F)F
inactive: [3] | [7] | [8] | [9] | [11] | [12] | [4] | [14] | [15] | [16] | [17] | [5] | [18] | [19] | [20]
active: [1] 32.6 µM and 21.5 µM | [2] 46.9 µM and 47.2 µM | [3] 48.9 µM | [10] 47.1 µM and 49.6 µM | [13] 50.5 µM and 56.9 µM | [4] 21.9 µM | [14] 8.01 µM | [20] 30 µM | [6] 9.66 µM and 11.2 µM

C=CCCCCCCCCC=O
inactive: [1] | [2] | [3] | [4] | [5] | [6]

O=C1CCCCCCCCCCC1
inactive: [1] | [2] | [3] | [4] | [5] | [6]

CC=C(C)C=CC=C(C)C
inactive: [2] | [5] | [6]
active: [1] 28.5 µM | [3] 0.016 µM | [4] 0.016 µM

CCCCCCCO
inactive: [1] | [2] | [3] | [4] | [5] | [6]

Nc1cccc(N)n1
inactive: [1] | [2] | [3] | [4] | [5] | [6]

O=C(Cl)c1c(Cl)c(Cl)c(C(=O)Cl)c(Cl)c1Cl
inactive: [1] | [2] | [3] | [4] | [5] | [6]
